Out of some 340,000 compounds screened, about 6,900 (2%) were called active. Rule as the data show it: active = inhibition above about 30%; inactive = below that, where a call was filed. The sample as a whole holds a higher share of actives than the screen did.
biological target: D(2) dopamine receptor (Homo sapiens) (UniProt P14416); assay: HTS Assay for Allosteric Antagonists of the Human D2 Dopamine Receptor: Primary Screen for Antagonists; details: HEK293 TREx D2 cells, calcium flux, dopamine EC80; at 10 µM; stronger effect = higher value; also: 0% is about no effect
How it was run: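 Tetracycline-induced HEK293 TREx cells expressing D2 receptor forced-coupled to calcium signalling, loaded with no-wash calcium dye. Compounds added and calcium flux read 180 s, then dopamine added at EC80 and read a further 180 s.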

D(2) dopamine receptor (Homo sapiens), sequence (P14416 whole entry, looked up): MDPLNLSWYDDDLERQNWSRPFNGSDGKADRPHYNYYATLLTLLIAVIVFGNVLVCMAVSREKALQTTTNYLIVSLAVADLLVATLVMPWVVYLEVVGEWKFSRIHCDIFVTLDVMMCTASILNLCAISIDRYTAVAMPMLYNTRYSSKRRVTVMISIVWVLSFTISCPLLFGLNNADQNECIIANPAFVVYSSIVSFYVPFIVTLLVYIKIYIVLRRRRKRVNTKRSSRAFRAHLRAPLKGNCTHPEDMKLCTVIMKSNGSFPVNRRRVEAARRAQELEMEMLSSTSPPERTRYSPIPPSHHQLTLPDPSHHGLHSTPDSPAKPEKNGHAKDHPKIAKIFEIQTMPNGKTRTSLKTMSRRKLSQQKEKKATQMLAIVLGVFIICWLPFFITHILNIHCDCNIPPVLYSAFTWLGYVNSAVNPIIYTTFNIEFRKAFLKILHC

inhibition, inactive:
CCOc1ccc(CCNC(=O)CN2C(=O)NC3(CCc4ccccc43)C2=O)cc1OCC (stereo not given) 1.52%
Cc1ccn2cc(C(=O)NC3CCN(Cc4ccccc4)CC3)nc2c1 15.3%
O=C(NCCCN1CCCCCC1)C1CC(=O)N(C2CCCC2)C1 (stereo not given) -15.4%
CC1CC(C)CN(CC(=O)Nc2ccc(S(N)(=O)=O)cc2)C1 (stereo not given) -1.67%
CCn1nc(C)c(CN2CCN(Cc3ccc(OC)c(C)c3C)C(CCO)C2)c1C (stereo not given) -7.65%
Cc1cc(C(=O)NC2CC(C)(C)Cc3c2cnn3-c2ccccc2)n[nH]1 (stereo not given) -16%
COc1ccc(S(=O)(=O)N2CCOCC2)cc1NC(=O)CC1CC2CCC1C2 (stereo not given) -10.8%
O=C(CN1CCN(C2CCS(=O)(=O)C2)CC1)N1N=C(c2ccc(Cl)cc2)CC1c1ccco1 (stereo not given) -10.4%
CCN(CC)S(=O)(=O)c1ccc(OC)c(NC(=O)CCc2c(C)noc2C)c1 5.64%
CSCC(=O)N1CCCC(C(=O)c2cc(F)ccc2F)C1 (stereo not given) -7.86%
CC(C)(C)C(=O)COC(=O)c1cc(S(=O)(=O)N2CCCCC2)ccc1N1CCOCC1 1.2%
O=C(C1CC(=O)N(C2CCCC2)C1)N1CCN(c2cccc(C(F)(F)F)c2)CC1 (stereo not given) 11.8%
O=C(NNC(=O)c1cc(-c2ccccc2Cl)nc2ccccc12)c1csc(N2CCOCC2)n1 4.74%
COc1ccc(N2CCN(C(C)=C3C(=O)c4ccccc4C3=O)CC2)cc1 14.9%
COc1cccc(C2=CC(=O)C[C@H](c3ccc(F)cc3)C2)c1OC 2.64%
CCCCC/C=C/C1=CC(=O)C[C@H](c2ccc(Cl)cc2)C1 3.21%
COc1ccc(NC(=O)CSc2nnc(C3CC3)n2C)cc1S(=O)(=O)N1CCCCC1 -7.07%
O=[N+]([O-])c1cc(S(=O)(=O)NCCc2ccccn2)ccc1Cl 9.65%
CCCCCN(C(=O)CCC(=O)OCCOc1ccc(OC)cc1)c1c(N)n(CCCC)c(=O)[nH]c1=O -2.34%
CCOC(=O)c1cc(-c2ccccc2C)n(Cc2cc(C)no2)n1 9.49%

inhibition, active:
CC(=O)Nc1ccc(S(=O)(=O)Oc2ccc(/C=N/N=C3/NC(=O)C(CC(=O)O)S3)cc2)cc1 (stereo not given) 35.4%
CCOc1ccc(NC(=O)Nc2ccc(N(C)C(C)=O)cc2)cc1 31.6%
CSCCC(NC(=O)c1ccc(Cl)cc1Cl)C(=O)NNC(=O)c1csc(N2CCOCC2)n1 (stereo not given) 33.7%
Cc1ccc(Cl)cc1NC(=O)COC(=O)CC(C)(C)C 40.7%
Cc1ccccc1C(=O)NC(=S)NC1CC1 31.1%
